# aGlu spleen mod: inhibitors or activators of human alpha-glucosidase in spleen homogenate; P10253; human spleen homogenate, 4-MU-alpha-glucoside fluorescence; Potency, µM (top dose mostly 79.9 µM), without a hit: at the top dose activity change, negative = inhibition, actives largely listed as inhibitors; actives 0.006% (n = 240,000);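 note: potency is the fitted concentration of half-maximal effect; 0% = enzyme with vehicle and -100% = no enzyme basal signal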
#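 AC50 values come from Hill-equation fits of concentration-response data, normalized to no-enzyme and full-activity controls. Enzyme source: 1 ug human spleen homogenate; 1 mM fluorogenic 4-MU glucoside, pH 5.0 citrate buffer, 37 C, 40 min.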
# GLA spleen mod: inhibitors or activators of human alpha-galactosidase in spleen homogenate. P06280. human spleen homogenate, 4MU-alpha-Gal fluorescence, 40 min. Potency, µM (series often up to 80 µM), inactives show at the top dose activity change, negative = inhibition, usual class: inhibitors. actives 0.008% (n = 240,000). AID 2107;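 note: potency is the fitted concentration of half-maximal effect; 0% = enzyme with vehicle and -100% = no enzyme basal signal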
# Target sequence (P06280 32-429 limits assumed): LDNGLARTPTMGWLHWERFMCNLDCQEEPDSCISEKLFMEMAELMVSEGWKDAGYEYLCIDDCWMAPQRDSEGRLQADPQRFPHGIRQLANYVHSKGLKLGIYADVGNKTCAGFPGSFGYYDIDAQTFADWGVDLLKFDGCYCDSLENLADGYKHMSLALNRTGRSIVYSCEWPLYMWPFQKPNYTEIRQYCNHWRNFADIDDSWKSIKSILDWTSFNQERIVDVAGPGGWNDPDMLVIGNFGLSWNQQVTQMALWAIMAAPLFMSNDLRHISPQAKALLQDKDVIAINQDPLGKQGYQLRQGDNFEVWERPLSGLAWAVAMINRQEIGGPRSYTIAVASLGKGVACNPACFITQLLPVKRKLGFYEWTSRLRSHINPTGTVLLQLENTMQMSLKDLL
#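 Spleen homogenate 1 ug + cpd (titration) + 4-MU-alpha-D-galactopyranoside 1 mM; 37C 40 min; 50 mM citrate/phosphate pH 5.0, 0.01% Tween-20; stop pH 10; fluorescence 365/440; AC50 via Hill.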
# GLA inh pH 4.5: inhibitors of human alpha-galactosidase A at pH 4.5; purified enzyme, 4-MU-alpha-Gal fluorescence, pH 4.5; activity change, negative = inhibition, % at 105 µM; 230,000 tested, under 10 active; AID 1467;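 note: 0% = full activity with enzyme and -100% = basal without enzyme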
# N370S GC: inhibits or activates N370S mutant glucocerebrosidase. P04062. N370S GC spleen homogenate, 4MU-glucoside fluorescence. Potency, µM (highest dose often 59.4 µM), for the others: top-dose activity change, negative = inhibition, hits mostly inhibitors. actives 0.092% (n = 330,000). AID 2101;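 note: potency is the fitted concentration of half-maximal effect; 0% = full enzyme activity and -100% = no enzyme basal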
# GAA inh: inhibitors of human lysosomal alpha-glucosidase. purified human GAA, 4-MU-alpha-glucoside fluorescence. Potency, µM (series often up to 76.9 µM), for inactives: at the top dose activity change, negative = inhibition, usual class: inhibitors. P10253. actives 0.005% (n = 200,000). AID 1466;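 note: potency is the fitted concentration of half-maximal effect; plate controls were uninhibited enzyme wells for no effect and no-enzyme background for full effect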
#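 Fluorescence at Ex 365/Em 440 nm from 4-methylumbelliferone reported enzyme activity after 20 min at room temperature. Reactions used 4 nM enzyme and 400 uM substrate at pH 5.0; curves fitted with the Hill equation.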
# GAA glycogen: alters human alpha-glucosidase cleavage of glycogen; P10253; Potency, µM (top dose mostly 76.4 µM), for inactives: at the top dose activity change, negative = inhibition, hits mostly inhibitors; actives 0.38% (n = 300,000); recombinant GAA, glycogen substrate, Amplex Red glucose oxidase fluorescence;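 note: potency is the fitted concentration of half-maximal effect; 0% = full enzyme reaction and -100% = no-enzyme basal signal; the screen sought inhibitors and activators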
#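 Recombinant human alpha-glucosidase (4 nM final) hydrolysed bovine liver glycogen (30 ug) for 40 min at 37 C in pH 5.0 citrate/phosphate with 0.01% Tween-20. Released glucose detected by glucose oxidase/Amplex Red, Ex 573/Em 610 nm. Compounds up to 77 uM; AC50 from Hill fits.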
# * marks the source's active call; other numbers are inactive results; ? = inconclusive; . = no result shown; ! = not active in a repeat; [ ] = dose if it differs, or a comment. Compounds with a hit are over-represented: about 0.43% of the library has one in this group of screens. Calls come from the whole dose curve; as a rule, active = well fitted curve in the direction sought with a large enough effect; inconclusive = small, poorly fitted or top-dose-only effect, or another doubt; inactive = no such curve, though single readings can be large; an effect the other way counts as inactive or inconclusive.
SMILES,aGlu spleen mod,GLA spleen mod,GLA inh pH 4.5,N370S GC,GAA inh,GAA glycogen
COc1c(F)c(F)c(C(=O)Nc2ccc(N3CCN(C(C)=O)CC3)c(Cl)c2)c(F)c1F,-1.0%,1.5%,-0.7,11.2µM*,-2.9%,-0.7%
Cc1cc(OCCn2cc(/C(N)=N/O)c3ccccc32)ccc1Cl,-20.2%,1.8%,2.3,?,-4.8%,17.8µM*
CN1CCN(C2Cc3ccccc3Sc3ccc(Cl)cc32)CC1 (configuration not stated),5.0%,0.7%,-9.0,?,.,.
Nc1ccccc1Nc1cccc(C(F)(F)F)c1,.,-2.2%,0.6,-1.3%,-5.2%,11.2µM*
N#CC1=C(N)C2=C(N3CCCCC3)CCCC2C1(C#N)C#N (configuration not stated),0.7%,0.4%,-2.2,-2.8%,-2.5%,22.4µM*
COc1ccc(/C=N/Nc2nc3ccccc3[nH]2)cc1OC,1.7%,7.1%,-1.8,-13.8%,-2.4%,?
OC[C@H]1OC(O)[C@H](O)[C@@H](O)[C@@H]1O (some centres not stated),3.4%,10.3%,.,-2.5%,.,.
O=c1ccc2cc(O)c(O)cc2o1,5.2%,?,?,?,?,6.31µM*
Cc1cc(C)c2nc(N(CCCN(C)C)C(=O)c3ccc(S(=O)(=O)N4CCCCCC4)cc3)sc2c1,.,.,.,15.8µM*,.,.
CCOc1cc(/C=C2/NC(=O)N(Cc3ccccc3F)C2=O)ccc1O,-17.3%,5.3%,-7.9,-5.6%,1.2%,5.62µM*
NC(CC(=O)Nc1ccc(Oc2cc(F)c(F)cc2Br)cc1)C(=O)O (configuration not stated),-4.3%,5.0%,.,-9.3%,.,.
COc1ccc(Nc2c3c(nc4ccc(C)cc24)CCC3)cc1,.,.,.,?,.,-0.9%
CCOC(=O)N1CCN(c2ccccc2O)CC1,-5.4%,1.0%,1.5,-1.4%,-4.5%,11.2µM*
NC(=NCc1ccccc1)NC(=O)c1nc(Cl)c(N)nc1N,8.91µM*!,?,9.6,?,.,.
FC(F)(F)c1ccc2c(c1)NCC1CCCN21 (configuration not stated),5.0%,8.2%,4.7,2.6%,2.9%,6.31µM*
CC1(C)CC(=O)C=C(NNC(=O)c2ccccc2O)C1,1.6%,0.1%,0.4,8.5%,-11.1%,44.7µM*
COc1cccc(-c2nnc3n2N=C(c2c(OC)cccc2OC)CS3)c1OC,0.6%,-1.9%,.,-1.6%,.,.
Cc1ccc(N/C=C2/Sc3ccccc3NC2=O)cc1,-7.5%,3.3%,7.5,-3.1%,8.7%,?
C(=N\Nc1nc2ccccc2[nH]1)/c1ccc2c(c1)OCCO2,0.6%,-7.1%,-9.9,-4.9%,-8.9%,12.6µM*
CCC(C)CC(C)CC(C)C(=O)/C=C(/O)C(C)CC(C)C/C=C/C(C)C(O)C(C)C(O)CC1CCC(C)(C)O1 (configuration not stated),-0.4%,-5.0%,.,-2.1%,.,.
Cc1ccc(-n2c(CNc3cccc(Cl)c3)n[nH]c2=S)cc1,-2.4%,-1.7%,9.6,2.2%,-3.4%,28.2µM*
O=C(c1ccncc1)c1ccc(N2CCN(C3CC(=O)N(Cc4cccs4)C3=O)CC2)cc1 (configuration not stated),-4.7%,0.8%,-4.5,0.5%,0.7%,-7.3%
CCOC(=O)CNc1c(-c2ccc(F)cc2)nc2cnccn12,-9.7%,10.9%,12.3,8.2%,8.3%,12.5µM*
